Measured values reported in PubChem BioAssay.
Where “and” joins values, the source holds several entries; their conditions need not be identical. Equal entries are not always repeated. Calls of active or inactive are those of the source.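 How the source made its calls, unless noted: active means inhibition at or above 50% relative to wild type and mutant plate controls; inactive means inhibition below 50%.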

Experiments:
[1] = inhibitors of TNFa-induced NFkB p65 translocation, primary screen, imaging, HUVEC, MLSMR starter and 10KST1 sets (AID 438;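 active means inhibition above 20% together with a positive visual image hit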;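 further: compound added about 3h40 before a 20 min TNFalpha stimulation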;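 on inhibition: signal is the nuclear over cytoplasmic p65 intensity ratio per well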); details: HUVEC TNFa-induced p65 nuclear translocation; cell count: measured here: nuclei count (cytotoxicity indicator), at 2.08 µM; inhibition: at 2 µM, stronger effect = higher value, 0% TNFa-plus-vehicle, 100% no-TNFa wells
[2] = inhibitors of mutant huntingtin aggregation, primary screen, imaging, exon1htt(103Q)mCFP cells, high-content imaging (AID 483;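 active means visual image review flags a hit and inhibition of aggregation exceeds 20%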;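 further: compound exposure lasted 3 days before fixation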;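 on nuclei count: percent of the per-plate median nuclei count of sample wells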); details: exon1htt(103Q)mCFP cell line, aggregate imaging, at 2 µM; inhibition of aggregation: stronger effect = higher value; nuclei count: measured here: cell count, toxicity
[3] = inhibitors of E-selectin induction by TNFa, primary screen, imaging, HUVEC, immunofluorescence, MLSMR starter and 10KST1 sets (AID 487;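 active means visually confirmed hit in the image check and inhibition above 20%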;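 on inhibition: signal is fraction of cell area covered by stained E-selectin grains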;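 on nuclei count: 100% = median nuclei count of all wells on the same plate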); details: HUVEC TNFalpha-induced E-selectin immunofluorescence imaging, at 2 µM; inhibition: stronger effect = higher value; nuclei count: measured here: cell number, toxicity
[4] = DUSP6 inhibitors restoring Erk phosphorylation by chemical complementation, primary imaging in DUSP6-transfected HeLa (AID 609;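 active means compounds giving at least 50% inhibition in the cell-based MKP-3 phosphatase rescue imaging test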;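 on inhibition: phospho-Erk level distribution per well compared with pooled transfected vehicle control wells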); details: HeLa MKP-3 transfected, phospho-Erk imaging KS statistic, at 10 µM, cells stimulated with TPA for 15 min
[5] = molecular target: Dual specificity protein phosphatase 6 (Homo sapiens) (UniProt Q16828); experiment: as above; details: HeLa MKP-3 transfected, phospho-Erk imaging KS statistic; at 10 µM; stronger effect = higher value; cells stimulated with TPA for 15 min
Sequence of Dual specificity protein phosphatase 6 (Homo sapiens) (Q16828 whole entry, looked up): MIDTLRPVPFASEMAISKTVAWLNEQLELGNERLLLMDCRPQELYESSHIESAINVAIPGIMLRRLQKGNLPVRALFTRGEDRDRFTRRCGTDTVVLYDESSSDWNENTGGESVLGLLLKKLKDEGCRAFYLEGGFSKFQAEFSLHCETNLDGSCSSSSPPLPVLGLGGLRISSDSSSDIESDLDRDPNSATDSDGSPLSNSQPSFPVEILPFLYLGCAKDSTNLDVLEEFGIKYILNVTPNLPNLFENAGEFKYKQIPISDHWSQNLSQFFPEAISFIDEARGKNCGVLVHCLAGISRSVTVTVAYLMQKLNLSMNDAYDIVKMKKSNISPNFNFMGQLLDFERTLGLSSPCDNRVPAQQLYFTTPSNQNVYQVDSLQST

[6] = molecular target: Voltage-gated potassium channel subunit beta-2 (Rattus norvegicus) (UniProt P62483); experiment: KvBeta enzyme negative modulators, primary screen, biochemical, NADPH fluorescence (AID 622;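 active means fluorescence slope higher than the sample average by over 3 SD, cut at about -0.22 in these data, passing the limit was not always enough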;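 further: slope of raw intensity against log time taken from 70 to 1610 s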); details: recombinant KvBeta, 4-cyanobenzaldehyde reduction, at 10 µM, stronger effect = higher value
Sequence of Voltage-gated potassium channel subunit beta-2 (Rattus norvegicus) (P62483 whole entry, looked up): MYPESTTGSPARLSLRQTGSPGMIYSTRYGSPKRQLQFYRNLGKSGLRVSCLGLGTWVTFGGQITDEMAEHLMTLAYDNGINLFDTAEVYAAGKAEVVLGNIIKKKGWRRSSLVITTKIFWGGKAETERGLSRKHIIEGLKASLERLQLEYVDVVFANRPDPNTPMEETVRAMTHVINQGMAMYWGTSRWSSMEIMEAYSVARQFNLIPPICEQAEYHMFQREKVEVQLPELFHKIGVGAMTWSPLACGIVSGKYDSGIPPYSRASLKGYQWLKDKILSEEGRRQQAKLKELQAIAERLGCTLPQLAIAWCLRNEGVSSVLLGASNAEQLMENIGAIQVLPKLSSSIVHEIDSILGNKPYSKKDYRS

[7] = molecular target: Voltage-gated potassium channel subunit beta-2 (Rattus norvegicus) (UniProt P62483); experiment: KvBeta positive modulators, primary screen, biochemical, NADPH fluorescence (AID 623;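 active means NADPH fluorescence slope more negative than the mean of all samples by about 3 SD, 99.7% confidence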;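 further: fluorescence intensity change per second fitted from 20 to 320 s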); details: Recombinant KvBeta, NADPH fluorescence decrease slope, 10 min; at 10 µM; stronger effect = lower value
[8] = molecular target: Alpha-2C adrenergic receptor (Homo sapiens) (UniProt P18825); experiment: modulators of alpha2C/GIRK thallium flux, primary screen, cell-based, HEK293 alpha2C/GIRK1/2 (AID 624;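 active means fluorescence slope after compound addition differing from the mean of all screened samples at 99.7% confidence, in either direction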;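 further: slope of fluorescence ratio to pre-addition baseline per second over 15 to 24 s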); details: thallium flux BTC fluorescence, at 10 µM, actives lie on both sides
Sequence of Alpha-2C adrenergic receptor (Homo sapiens) (P18825 whole entry, looked up): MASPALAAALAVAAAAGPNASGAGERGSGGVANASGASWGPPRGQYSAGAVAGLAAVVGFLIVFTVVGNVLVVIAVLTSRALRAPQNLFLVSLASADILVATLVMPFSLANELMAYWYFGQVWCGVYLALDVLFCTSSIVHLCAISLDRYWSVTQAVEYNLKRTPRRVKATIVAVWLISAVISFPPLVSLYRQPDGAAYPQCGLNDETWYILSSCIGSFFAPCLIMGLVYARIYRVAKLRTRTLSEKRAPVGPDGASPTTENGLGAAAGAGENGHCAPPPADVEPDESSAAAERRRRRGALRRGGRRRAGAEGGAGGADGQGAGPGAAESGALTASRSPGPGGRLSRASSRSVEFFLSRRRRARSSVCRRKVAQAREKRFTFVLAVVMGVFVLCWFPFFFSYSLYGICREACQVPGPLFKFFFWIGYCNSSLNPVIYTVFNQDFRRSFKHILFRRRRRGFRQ

[9] = inhibitors of larval lipid processing in zebrafish, primary screen, whole organism, PED6 fluorescence, gall bladder and intestine (AID 686;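 active means a full or partial loss of lipid-probe fluorescence in the fish gall bladder, intestine or both, judged by eye; inactive means no fluorescence loss, or compound toxic to the fish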;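 further: larvae 5 to 7 days old with five fish per well; signal comes from phospholipase A2 cleavage of quenched PED6 carried via bile; overnight exposure to compound and PED6 before scoring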); details: Zebrafish larvae PED6 lipid processing, fluorescence scoring; screened at 20 µM (by protocol)
[10] = inhibitors of Chlamydomonas gravitaxis, primary screen, whole organism, Chlamydomonas reinhardtii, WT vs cilia-less mutant, absorbance, 96-well (AID 463189); details: OD600 absorbance, 2 days, at 10 µM, stronger effect = higher value;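 further: 0% = wild type cc124 cells in DMSO and 100% = ciliumless bld1 mutant cells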
[11] = inhibitors of Sendai virus-induced IRF3 signaling, primary screen, TLR/RLR signaling modifier project, cell-based, Sendai virus stimulus, luciferase, 10K MLSCN set (AID 602276;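 active means inhibition at or above 50% at 10 µM; inactive means inhibition below 50%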;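 further: firefly luciferase from ISG56 promoter only with Renilla not read in this screen; 0% = Sendai virus plus DMSO and 100% = medium plus DMSO without virus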); details: HEK293 RL24 IRF3 luciferase reporter, at 10 µM, stronger effect = higher value
[12] = inhibitors of poly I:C-induced TLR3 signaling, primary screen, cell-based, poly I:C stimulus, luciferase, 10K MLSCN set (AID 602277;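 active means inhibition of the reporter signal at or above 50%; inactive means inhibition below 50%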); details: HEK293-TLR3 RL24 IRF3 luciferase reporter, at 10 µM, stronger effect = higher value
[13] = molecular target: Muscarinic acetylcholine receptor M4 (Homo sapiens) (UniProt P08173); experiment: compounds altering M4/GIRK thallium flux, either direction, primary screen, M4 allosteric agonist project, cell-based, HEK293 M4/GIRK, BTC-AM (AID 625;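 active means fluorescence slope after compound addition differing from the mean of all tested samples at 99.7% confidence, mostly higher but some lower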;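 further: thallium influx through GIRK channels coupled to M4 in HEK293 cells with BTC-AM dye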); details: at 10 µM, actives lie on both sides
Sequence of Muscarinic acetylcholine receptor M4 (Homo sapiens) (P08173 whole entry, looked up): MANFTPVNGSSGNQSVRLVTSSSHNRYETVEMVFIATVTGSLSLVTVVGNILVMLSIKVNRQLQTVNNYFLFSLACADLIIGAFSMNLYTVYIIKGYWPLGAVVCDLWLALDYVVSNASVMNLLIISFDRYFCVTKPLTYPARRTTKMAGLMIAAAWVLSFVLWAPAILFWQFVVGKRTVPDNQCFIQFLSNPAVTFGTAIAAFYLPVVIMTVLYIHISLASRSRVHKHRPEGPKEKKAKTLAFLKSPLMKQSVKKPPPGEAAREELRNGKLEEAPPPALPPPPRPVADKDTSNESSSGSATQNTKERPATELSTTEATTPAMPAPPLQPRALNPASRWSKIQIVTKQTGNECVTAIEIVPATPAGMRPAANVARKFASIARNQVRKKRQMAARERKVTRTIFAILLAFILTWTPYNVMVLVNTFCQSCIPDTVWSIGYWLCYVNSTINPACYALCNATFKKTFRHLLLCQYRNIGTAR

[14] = measured here: cell density z-score
[15] = measured here: nuclear c-Myc green intensity z-score
[16] = measured here: nuclear pErk red intensity z-score, stronger effect = higher value

SMILES | cell count [1] | inhibition [1] | inhibition of aggregation [2] | nuclei count [2] | inhibition [3] | nuclei count [3] | z-score [4, 14] | z-score [4, 15] | z-score [4, 16] | inhibition [5] | fluorescence slope [6] | NADPH fluorescence slope [7] | slope [8] | outcome [9] | inhibition [10] | inhibition [11] | inhibition [12] | fluorescence slope [13]
CCN(CC)CCCC1(CN)OCCc2ccccc21 (configuration not stated) | 475 | -12.9% (inactive) | -31.3% (inactive) | 86.5% | -55.8% (inactive) | 104% | 1.04 | 0.0892 | -0.524 | 17% (inactive) | -0.378 (inactive) | -6.2e-06 (inactive) | 0.00288 (inactive) | inactive | 24.5% (inactive) | 5.61% (inactive) | 50.5% (active) | 
COc1cccc(C2C(C(=O)c3cc4ccccc4o3)=C(O)C(=O)N2CCN(C)C)c1OC (configuration not stated) | 516 | -3.4% (inactive) | 31% (inactive) | 87.3% | -49.8% (inactive) | 124% | 0.445 | -1.47 | -1.27 | 22.7% (inactive) | -0.492 (inactive) | -4.6e-05 (inactive) | 0.0034 (inactive) | inactive | 20.6% (inactive) | 9.6% (inactive) | 6.82% (inactive) | 0.00523 (inactive)
CCCCCC#CCC#CCC#CCC#CCCCC(=O)O | 542 | -10.5% (inactive) | -23.3% (inactive) | 92.5% | -39.3% (inactive) | 127% | -0.772 | 0.757 | 0.0999 | -0.493% (inactive) | -0.461 (inactive) | -0.000212 (active) | 0.00468 (inactive) | inactive | 2.88% (inactive) | 11% (inactive) | 33.2% (inactive) | 
Nc1ccc(S(=O)(=O)Nc2ccccn2)cc1 | 684 | 5.6% (inactive) | 15.6% (inactive) | 101% | -123% (inactive) | 131% | -1.05 | -1.54 | 0.683 | 12.4% (inactive) | -0.459 (inactive) | -4.9e-05 (inactive) | 0.00448 (inactive) | inactive | 4.41% (inactive) | 12.4% (inactive) | 42.5% (inactive) | 
O=C(O)c1ccccc1S | 650 | -5% (inactive) | 6.8% (inactive) | 96.1% | -76.8% (inactive) | 126% | 1.28 | 1.34 | -0.494 | 21.2% (inactive) | -0.435 (inactive) | -8.2e-05 (inactive) | 0.00404 (inactive) | inactive | -11% (inactive) | 6.85% (inactive) | 19% (inactive) | 
CN1CCN(/C=N/c2sc3c(c2C#N)CCCCC3)CC1 | 536 | -4.8% (inactive) | 2.6% (inactive) | 116% | -74.7% (inactive) | 108% | -3.34 | 0.909 | 1.9 | -4.27% (inactive) | -0.42 (inactive) | -6e-06 (inactive) | 0.00496 (inactive) | inactive | 135% (active) | -35.3% (inactive) | -83.9% (inactive) | 
Nc1cccc(C(=O)O)c1 | 563 | 3.8% (inactive) | 28.2% (inactive) | 59% | -31.1% (inactive) | 97.4% | 1.14 | 0.242 | -0.0201 | 12.4% (inactive) | -0.462 (inactive) | -4.9e-05 (inactive) | 0.00577 (inactive) | inactive | -1.48% (inactive) | 9.57% (inactive) | 34.4% (inactive) | 
Cc1ccc(-c2nnc(-c3cccc(Br)c3)o2)cc1 | 512 | -1.8% (inactive) | -23.2% (inactive) | 96.1% | -41.7% (inactive) | 126% | 0.516 | 0.261 | 0.911 | -15.1% (inactive) | -0.487 (inactive) | -9.8e-05 (inactive) | 0.00623 (inactive) | inactive | 8.63% (inactive) | -18% (inactive) | -64% (inactive) | 0.00652 (inactive)
N[C@@H](Cc1ccc(O)c(I)c1)C(=O)O | 525 | 0.1% (inactive) | 1.7% (inactive) | 92.3% | -11.6% (inactive) | 110% | -0.528 | -0.732 | -0.19 | -4.44% (inactive) | -0.463 (inactive) | 3e-05 (inactive) | 0.00503 (inactive) | inactive | 0.129% (inactive) and -19.2% (inactive) | 9.28% (inactive) | 24.3% (inactive) | 
C/C=C(/C(=C/C)c1ccc(O)cc1)c1ccc(O)cc1 | 603 | -14.5% (inactive) | 10.1% (inactive) | 112% | -76% (inactive) | 132% | -0.991 | -0.543 | 0.777 | 13.3% (inactive) | -0.459 (inactive) | -5.4e-05 (inactive) | 0.00464 (inactive) | inactive | 25.6% (inactive) | 8.63% (inactive) | 33.1% (inactive) | 
